Pf growth 96h: Primary qHTS for delayed death inhibitors of the malarial parasite plastid, 96 hour incubation | Potency, µM (highest dose often 28.7 µM), for the others: at the highest dose activity change, negative = inhibition, most hits filed as inhibitors | P. falciparum luciferase reporter growth, 96 h | 6.9% of 320,000 active | AID 504834, 2011; also: potency is read from the fitted curve at half-maximal effect; % is scaled to controls: 0 for no effect and ±100 for the full control effect
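Delayed-death screen, second-generation endpoint: infected erythrocytes, 2% hematocrit, 0.05% parasitemia final; 96 hours at 37 C, 5% CO2; luciferase detection reagent; luminescence decrease equals reduced growth.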
CHX counter: Cycloheximide Counterscreen for Small Molecule Inhibitors of Shiga Toxin. 12% of 300,000 active. AID 2314, 2010. cell reporter, cycloheximide protein synthesis inhibition counterscreen. max response, %; in the data active = max response mostly above about 13%, no sharp cut-off; inactive = mostly below about 14%; also: read at 38.3 µM for the half of the compounds with a filed dose; 0% is about no effect
NS1 inh: qHTS Assay for Inhibitors of Influenza NS1 Protein Function. Potency, µM (series often up to 46.1 µM), for the others: at the highest dose activity, positive = more growth. 0.4% of 270,000 active. AID 2326, 2010; calls by dose curve; also: potency is read from the fitted curve at half-maximal effect; actives are rising curves; nearly all actives have a fitted effect of over 50% in size
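Growth recovery, yeast-based: influenza A NS1 expressed in S. cerevisiae causes slow growth, and suppressors are detected by OD600. The parent strain without NS1 is used as positive control.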
Pf growth 48h: Primary qHTS for delayed death inhibitors of the malarial parasite plastid, 48 hour incubation; P. falciparum luciferase growth in erythrocytes, 48 h; Potency, µM (series often up to 28.7 µM), inactives show at the top dose activity change, negative = inhibition, hits mostly inhibitors; 5.9% of 310,000 active; AID 504832, 2011; also: potency is read from the fitted curve at half-maximal effect; % is scaled to controls: 0 for no effect and ±100 for the full control effect
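Luciferase-expressing parasites in RBCs, 2% Hct / 0.1% parasitemia final; RPMI 1640 + 0.5% Albumax; 37 C, 5% CO2, one generation; luminescence read-out, lower signal = inhibition.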
Shiga inhibitor: A qHTS for Small Molecule Inhibitors of Shiga Toxin | AID 2315, 2010 | inhibition, % at 38.7 µM | 9.2% of 290,000 active | Vero cells, Shiga toxin protein synthesis inhibition reporter; in the data active = inhibition mostly above about 28%, no sharp cut-off; inactive = mostly below about 43%; also: 0% is about no effect
SARS PLpro yeast: qHTS of Yeast-based Assay for SARS-CoV PLP; S. cerevisiae expressing SARS-CoV PLpro, growth rescue; Potency, µM (highest dose often 32.9 µM), for inactives: at the top dose activity, positive = growth rescue, usual class: activators; 0.19% of 330,000 active; AID 485353, 2010; calls by dose curve; also: potency is read from the fitted curve at half-maximal effect; 0% is about no effect; nearly all actives have a fitted effect of over 55% in size
Numbers without * were called inactive; ? = inconclusive; / = no result shown; ! = not confirmed by another sample; [ ] = another dose, or the depositor's remark. The list is not random: actives were taken first. Their share in the collection is about 21%. Unless noted, calls follow the shape of the dose curve; as a rule, active = well fitted inhibition curve with a large enough effect; inconclusive = small, poorly fitted or top-dose-only effect, or another doubt; inactive = no such curve, though single readings can be large or run the other way.

SMILES | Pf growth 96h | CHX counter | NS1 inh | Pf growth 48h | Shiga inhibitor | SARS PLpro yeast
Cc1ccc(N2Cc3ccccc3C2=S)cc1 | ? | 37* | / | 494% | 82* | 0%
CC(Sc1nnc(-c2ccncc2)n1C)C(=O)Nc1ccc(N2CCOCC2)cc1 (stereo not given) | -1% | / | / | 3% | / | 6%
C=C1CC[C@H](O)C/C1=C/C=C1\CCC[C@]2(C)[C@@H]([C@H](C)CCCC(C)C)CC[C@@H]12 | 3% | 34* | / | 30% | 89* | /
CC(=O)c1ccc(C(=O)N2CCCC(CCC(=O)N(C)CCc3ccccn3)C2)s1 (stereo not given) | 0% | -2 | ? | 6% | 17 | 0%
NC(=O)c1ccc(NC(=O)COC(=O)/C=C/c2ccc3c(c2)OCO3)cc1 | -9% | 26* | 1% | 56% | 66* | 0%
Cc1cccc(Nc2cc(=O)n(C)c(=O)[nH]2)c1 | ? | -1 | 8% | -4% | -6 | 2%
COc1cc(-c2nc3cc(C)ccn3c2NC2CCCCC2)ccc1-c1ccc(C(C)=O)cc1 | 10µM* | / | / | 5.2µM* | / | -13%
COc1ccc(C2CC(c3cccc(C(F)(F)F)c3)=NN2c2ccc(S(N)(=O)=O)cc2)cc1 (stereo not given) | / | / | / | / | / | 5%
COc1cccc(CN2CCN(Cc3cc(OC)c(OC)c(OC)c3)CC2)c1OC | -3% | -2 | 5% | 7% | -3 | 1%
CCOc1ccc(C(=S)N2CCCC2)cc1OC | -17% | -6 | 9% | -3% | -5 | 1%
NC(=O)c1ccccc1NC(=O)CS(=O)(=O)Cc1ccccc1 | 9.3µM* | -4 | 3% | 24% | 54 | 6%
Cc1cccc(CC(=O)NC2CCCCCC2)c1 | -6% | 14* | -3% | 7% | 76 | -4%
O=C(O)CCc1nn2c3ccccc3n(CC(=O)c3cccs3)c2nc1=O | -6% | -1 | / | 3% | -6 | 2%
COc1ccc(C(=O)c2cc3cccc(OC)c3o2)cc1 | 39% | 41* | -11% | 242% | 98* | -3%
CC(C)(C)c1ccc(C(=O)N/C(=C\c2cccs2)C(=O)NCc2ccco2)cc1 | 8.3µM* | 33* | -60% | ? | 55 | -6%
CC(=O)Nc1ccc(S(=O)(=O)NCCC(=O)OCC(=O)c2cccc(Br)c2)cc1 | 24% | / | / | 8% | / | -4%
Cn1cccc1/C=C(/C#N)C(N)=S | 3% | -5 | 11% | 2% | -13 | -1%
CC(=O)Nc1ccccc1C(=O)C(=O)Nc1cccc(Br)c1 | ? | 37* | 3% | 26% | 100* | -5%
COc1ccccc1N1CCN(C(c2ccccc2Cl)c2nnnn2C(C)(C)C)CC1 (stereo not given) | ? | -3 | -32% | ? | 18 | /
O=C1CN(C(=O)COC(=O)c2ccc(Cl)cc2)c2ccccc2N1 | 0% | / | / | 0% | / | 1%
O=C(NCc1ccc2c(c1)OCO2)c1cc(-c2ccccc2)on1 | / | 2 | 0% | 2% | 4 | 2%
CSCC[C@H](NC(=O)[C@H](CC(C)C)NC(=O)[C@@H]1CCCN1C(=O)[C@H](Cc1ccccc1)NC(=O)[C@H](Cc1ccccc1)NC(=O)[C@@H]1CCC(=O)N1)C(N)=O | / | -2 | / | / | -4 | /
O=C(Nc1ccccc1-c1ccccc1)c1ccco1 | 1.3µM* | -3 | -16% | 32% | 31 | -3%
CC1=Nc2ccccc2N=C(NC(=O)CSC(=S)N2CCCCC2)C1c1ccccc1 (stereo not given) | ? | 6 | 7% | 13µM* | 22 | 0%
COc1ccc2oc(C(=O)c3ccccc3)c(N)c2c1 | 63% | 65* | -35% | 130% | 135* | -7%
SMILES | Pf growth 96h | CHX counter | NS1 inh | Pf growth 48h | Shiga inhibitor | SARS PLpro yeast
Cc1cccc(Nc2c3c(nc4ccccc24)CCC3)c1 | ? | -2 | -41% | 12µM* | -6 | -1%
COc1cc(C(=S)N2CCOCC2)ccc1OC(=O)c1cc([N+](=O)[O-])c(C)c([N+](=O)[O-])c1 | 1.7µM* | -1 | 16% | -1% | -12 | 16%
O=C(CSc1n[nH]c(=O)[nH]c1=O)Nc1cccc(S(=O)(=O)N2CCOCC2)c1 | 3% | -3 | / | 5% | 3 | 0%
COc1c(O)cnn(-c2ccccc2)c1=O | 28% | -3 | 3% | 15% | -8 | 0%
CC(SCc1ccccc1)C(=O)NN=C1CCN(C)CC1 (stereo not given) | 6% | -1 | ? | 19% | 28 | -1%
CCCNCC(O)COc1ccccc1C(=O)CCc1ccccc1 (stereo not given) | 3.3µM*! | -4 | -13% | 1.2µM* | -16 | 0%
O=C(Nc1nc(-c2cccnc2)cs1)c1cccc([N+](=O)[O-])c1 | ? | -1 | 7% | 0% | 31 | -1%
OC1(c2ccc3c(c2)OCO3)CCN(Cc2ccccn2)CC1 | -19% | 1 | 3% | 10% | -23 | -1%
COc1ccccc1NC(=O)Cn1cc(C#N)c2ccccc21 | -100% | -2 | -3% | / | -17 | 7%
CCCn1c(SCC(=O)N2c3ccccc3CC2C)n[nH]c1=O (stereo not given) | -19% | / | / | -4% | / | -3%
N#C/C(=C(/O)COC(=O)c1ccc(Cl)c(S(=O)(=O)N2CCOCC2)c1)c1nc2ccccc2[nH]1 | -12% | 13 | ? | 14% | -15 | 1%
CC1CCCC/C1=N\NC(=S)Nc1cccnc1 (stereo not given) | 1% | 4 | 5% | 0% | 18 | 1%
CCCNC(=O)Nc1nc2ccccc2s1 | 132% | 51* | -65% | 94% | 87* | -1%
CCC(C)[C@H](NC(=O)C1(c2ccccc2)CCN(C(=O)OC(C)(C)C)CC1)C(=O)N[C@@H](C(=O)O)c1ccccc1 (stereo not given in full) | 13µM* | -4 | ? | 13µM* | -3 | 10%
COc1ccc(-c2ocnc2C(=O)Nc2ccc(N3CCOCC3)cc2N2CCOCC2)cc1OC | 38% | -5 | 16% | 8.3µM* | -6 | -3%
Cc1ccc(C(=O)N(Nc2nc3ccccc3s2)C(=O)c2ccc(C)cc2)cc1 | ? | 10* | 11% | 11% | 18 | 6%
CC(C)N(Cc1ccccc1)C(=O)/C=C/c1ccccc1[N+](=O)[O-] | -4% | -2 | -1% | 10µM* | -16 | 0%
Clc1cccc(CSc2ncn(-c3ccccc3)n2)c1 | 44% | 23* | -21% | 27% | 35* | -35%
CN(CC(=O)Nc1ccc(F)cc1)C(=O)c1cccc(S(=O)(=O)N2CCN(c3ccc(F)cc3)CC2)c1 | ? | / | / | 12µM* | / | 16%
COc1ccc(N(CC(=O)N2CCCCCC2)S(=O)(=O)c2ccccc2[N+](=O)[O-])c(OC)c1 | -28% | -2 | 5% | 12µM* | -9 | 0%
CC(=O)Nc1cccc(OCC(=O)Nc2ccccc2)c1 | -5%[5.75 µM] | 47* | 10% | 205% | 114* | -1%
Cc1ccc(/C=N/c2sc3c(c2C#N)CCC3)o1 | ? | 1 | 13% | ? | 2 | -2%
CCc1ccccc1NC(=S)N1CCC(NC(=O)c2ccc(OC)cc2)CC1 | ? | -1 | -1% | 3% | -13 | 0%
